Data from PubChem BioAssay (Tox21).
Several values for one entry are separate records, joined by “and”; a condition that tells them apart may be missing. Identical values can stand only once. Results filed as inconclusive are left out. Entries that show only a call come without a potency. Activity calls are given as the source filed them. Calls come from the whole dose curve; as a rule, active = well fitted cell-killing curve with a large enough effect in the repeat runs; inconclusive = weak or mixed curves, or effect the other way; inactive = no such curve, though single readings can be large or run the other way.

Experiment: qHTS assay to identify small molecule antagonists of the progesterone receptor (PR) signaling pathway - cell viability counter screen (AID 1346798); note: nearly all actives have a fitted effect of over 50% in size
Conditions: PR-UAS-bla HEK293T viability, CellTiter-Glo luminescence, 16 h; series mostly up to 92.4 µM
Description: National Center for Advancing Translational Sciences [NCATS]
NIH Chemical Genomics Center [NCGC]
U.S. Environmental Protection Agency [EPA]
National Institutes of Environmental Health Sciences [NIEHS]
National Toxicology Program [NTP]
U.S. Food and Drug Administration [FDA]
Progesterone receptor (PR), a nuclear hormone receptor, plays an important role in development, metabolic homeostasis and reproduction. It is activated by the steroid hormone progesterone. Endocrine disrupting chemicals (EDCs) and their interactions with steroid hormone receptors like PR causes disruption of normal endocrine function. To identify the compounds that inhibit PR signaling, a PR-UAS-bla GripTite cell line i.e. PR-UAS-bla HEK293T (Invitrogen, Carlsbad, CA, USA) containing a beta-lactamase reporter gene under the control of an UAS response element was used to screen Tox21 10K compound library. The cytotoxicity of the Tox21 compound library against the PR-bla cell line was tested in parallel by measuring the cell viability using CellTiter-Glo assay in the same wells.
Tox21 Assay Protocol Summary:
PR-UAS-bla HEK293T cells were dispensed at 3,000 cells/4 uL of assay medium containing 2% charcoal stripped FBS per well into black wall/clear-bottom 1536-well plates using a Multidrop Combi (ThermoFisher Scientific, Waltham, MA) dispenser. After the assay plates were incubated at a 37C and 5% CO2 for 4 hr, 23 nL of compounds dissolved in DMSO, positive controls or DMSO only was transferred to the assay plate by a Pintool station (Kalypsys, San Diego, CA), followed by addition of 1 uL of R5020 in assay medium using a Flying Reagent Dispenser (FRD, Aurora Discovery, San Diego, CA). The plates were incubated at 37C and 5% CO2 for 16 hr. Then 1 uL of LiveBLAzer B/G FRET substrate was added using a Flying Reagent Dispenser, the plates were incubated at room temperature for 2 hours, and fluorescence intensity was measured by an Envision plate reader (PerkinElmer, Shelton, CT). For cell viability readout that measures cytotoxicity, 4 uL/well of CellTiter-Glo reagent was added into the assay plates using a FRD. After 30 min incubation at room temperature, the luminescence intensity in the plates was measured using a ViewLux (PerkinElmer) plate reader.
Potency is the fitted concentration of half-maximal effect.

Structure (SMILES)	Potency
S=c1[nH]c2ccccc2[nH]1	24.4 µM (active)
CCC/C=N/O	inactive
Cn1c(-c2ccccc2)cc(-c2ccccc2)[n+]1C	inactive
COP(=S)(OC)Oc1ccc(S(=O)(=O)N(C)C)cc1	inactive
Cc1ccc([N+](=O)[O-])cc1	inactive
ClC(Cl)(Cl)c1ccccc1	inactive
Cc1ccc(N=CN(C)C=Nc2ccc(C)cc2C)c(C)c1	inactive
C[N+](C)(C)CC(=O)[O-]	inactive
COc1ccc(CO)cc1	inactive
CC1CC(=O)O1 (stereo not given)	inactive
O=C(O)c1nn(Cc2ccc(Cl)cc2Cl)c2ccccc12	inactive
CCOP(=S)(OCC)SCSC(C)(C)C	48.6 µM (active)
Nc1ncn[nH]1	inactive
CC(C)(O)C(=O)Nc1ccc([N+](=O)[O-])c(C(F)(F)F)c1	inactive
Clc1cccc(C(Cl)(Cl)Cl)n1	inactive
CCN(CC)C(=O)C(C)Oc1cccc2ccccc12 (stereo not given)	inactive
O=NN(c1ccccc1)c1ccccc1	inactive
OCCOCCO	inactive
CCCCCCCCCc1ccc(O)cc1	inactive
CC(C)=CC1C(C(=O)OCc2cccc(Oc3ccccc3)c2)C1(C)C (stereo not given)	inactive

Structure (SMILES)	Potency
CC(C)=CC1C(C(=O)OCN2C(=O)C3=C(CCCC3)C2=O)C1(C)C (stereo not given)	inactive
[Cl-].[Cl-].[Cl-].[Fe+3]	inactive
CCCCOCC1CO1 (stereo not given)	inactive
CC(O)CN(CC(C)O)CC(C)O (stereo not given)	inactive
[CH3][Sn]([Cl])([Cl])[Cl]	inactive
Brc1ccc(Br)cc1	inactive
Nc1ccc2ccccc2c1	inactive
c1ccc2c(c1)Nc1ccccc1S2	inactive
O=[N+]([O-])c1ccc(Cl)c([N+](=O)[O-])c1	31.1 µM (active) and 27.3 µM (active)
Cl	inactive
CCOS(=O)(=O)OCC	inactive
CCC1(c2ccc(N)cc2)CCC(=O)NC1=O (stereo not given)	inactive
Cc1cccc(N=Nc2ccc(N(C)C)cc2)c1	inactive
NN=C(N)N	inactive
CCNc1nc(Cl)nc(NC(C)(C)C#N)n1	inactive
C[N+](C)(C)C	inactive
COP(=S)(OC)Oc1ccc(Sc2ccc(OP(=S)(OC)OC)cc2)cc1	inactive
CC(C)(O)C#N	inactive
CSc1nc(NC(C)C)nc(NC(C)C)n1	inactive
Clc1ccccc1-c1nnc(-c2ccccc2Cl)nn1	inactive
